Results reported in PubChem BioAssay (NCATS).
Where “and” joins values, the source holds several entries; their conditions need not be identical. Equal entries are not always repeated. Results filed as inconclusive are left out. Calls of active or inactive are those of the source. Unless noted, calls come from the whole dose curve.

Legend:
[1] = target: Estrogen receptor (Homo sapiens) (UniProt P03372); test: qHTS assay for small molecule antagonists of estrogen receptor alpha signaling (AID 588513; active = well fitted curve in the direction sought with a large enough effect in the signal ratio, with a control signal flat, not every such curve was filed as active; the % refers to the signal ratio; note: potency is the fitted concentration of half-maximal effect)
How it was run: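 Antagonist-mode qHTS in ER-alpha-UAS-bla HEK 293 cells: compound titration, 0.5nM estradiol for 18 h, CCF4 fluorescence, Hill-derived IC50.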

[2] = target: Estrogen receptor (Homo sapiens) (UniProt P03372); test: qHTS assay for small molecule agonists of estrogen receptor alpha signaling (AID 588514);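 note: 0% = vehicle only and 100% = reference agonist; nearly all actives have a fitted effect of over 70% in size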
How it was run: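 ER-alpha-UAS-bla GripTite HEK293 cells, 5000/well in 2% charcoal/dextran-stripped FBS medium, treated with compound titrations 18 h at 37 C. CCF4 beta-lactamase read by fluorescence after 2 h RT; normalised to 20 nM 17-beta-estradiol (100%) and DMSO (0%), Hill fit for EC50 and efficacy.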

[3] = target: Glucocorticoid receptor (Homo sapiens) (UniProt P04150); test: qHTS assay for small molecule agonists of glucocorticoid receptor signaling (AID 588532; active = well fitted curve in the direction sought with a large enough effect in the signal ratio, with a control signal flat; the % refers to the signal ratio;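 note: 100% = dexamethasone at 0.1 µM and 0% = DMSO only wells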); settings: HeLa MMTV-bla, beta-lactamase ratio, agonist, 18 h; activation: stronger effect = higher value, percent of dexamethasone control, DMSO zero
How it was run: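 MMTV-bla HeLa beta-lactamase reporter cells in 1% charcoal/dextran FBS medium, compounds up to 92 uM for 18 h at 37 C, CCF4 readout; normalized to 0.1 uM dexamethasone (100%), EC50 and efficacy from Hill fits.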

[4] = target: Peroxisome proliferator-activated receptor gamma (Homo sapiens) (UniProt P37231); test: qHTS assay for small molecule agonists of peroxisome proliferator-activated receptor gamma signaling (AID 588536; active = well fitted curve in the direction sought with a large enough effect in the signal ratio, with a control signal flat, not every such curve was filed as active; the % refers to the signal ratio;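 note: 0% = DMSO basal wells and 100% = rosiglitazone at 2 µM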)
How it was run: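 HEK293 UAS-bla reporter line, 1% charcoal/dextran FBS; titration, 16 h, 37 C; CCF4 loading 2 h RT; fluorescence 460/530 nm. Normalized to rosiglitazone 2 uM = 100%, DMSO = 0%.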

[5] = target: Vitamin D3 receptor (Homo sapiens) (UniProt P11473); test: qHTS assay for small molecule antagonists of vitamin D receptor signaling (AID 588541);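 note: receptor activated by calcitriol during compound treatment; series mostly up to about 77 µM; % is set by controls: 0 for no effect and ±100 for the full control effect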
How it was run: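 VDR-UAS-bla HEK293T cells in 2% charcoal-stripped FBS were stimulated with 1-alpha,25-dihydroxyvitamin D3 (3 nM final) plus compound for 16 h at 37 C. The beta-lactamase CCF4 readout was normalized to 50 nM agonist and DMSO, and Hill fits gave IC50.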

[6] = target: Retinoic acid receptor RXR-alpha (Homo sapiens) (UniProt P19793); test: qHTS assay for small molecule agonists of retinoid X receptor alpha signaling (AID 588544);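 note: 0% = DMSO basal wells and 100% = reference agonist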
[7] = qHTS assay for small molecule antagonists of retinoid X receptor alpha signaling (AID 588546; active = well fitted inhibition curve with a large enough effect in the signal ratio, with a control signal flat, not every such curve was filed as active; the % refers to the signal ratio;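 note: cells stimulated with 9-cis-retinoic acid as agonist; % is set by controls: 0 for no effect and ±100 for the full control effect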); settings: HEK293T RXRa-UAS-bla, beta-lactamase ratio, antagonist mode; measured here: W530 green channel, cytotoxicity proxy
How it was run: (§1)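 Beta-lactamase reporter inhibition, read as CCF4 fluorescence ratio (ex 405, em 460/530 nm) after 2 h at RT. HEK293T UAS-bla cells, 2500/well, were stimulated with 9-cis-RA at 500 or 100 nM final alongside test compound for 18 h at 37 C.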

[8] = target: Retinoic acid receptor RXR-alpha (Homo sapiens) (UniProt P19793); test: as above; settings: HEK293T RXRa-UAS-bla, beta-lactamase ratio, antagonist mode
How it was run: as §1

[9] = qHTS assay for small molecule activators of the p53 signaling pathway (AID 651743; active = well fitted activation curve with a large enough effect in the signal ratio, not every such curve was filed as active; the % refers to the signal ratio; note: series mostly up to about 92 µM; % of control where 0% means no effect); settings: HCT-116 p53RE-bla, beta-lactamase FRET ratio, 16 h; activation: stronger effect = higher value
How it was run: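 p53RE-bla HCT-116 cells carrying a beta-lactamase reporter under p53 response elements were exposed to compounds for 16 hours at 37 C. Reporter activity read as fluorescence after 2 hours at room temperature with LiveBLAzer B/G FRET substrate.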

[10] = qHTS assay for environmental chemicals that activate the Aryl hydrocarbon Receptor (AhR) signaling pathway (AID 651777; active = well fitted curve in the direction sought with a large enough effect; an effect the other way counts as inactive or inconclusive; note: % of control where 0% means no effect; nearly all actives have a fitted effect of over 15% in size); settings: 1A2-DRE human hepatoma cells, luciferase, 24 h; activation: stronger effect = higher value
How it was run: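 Following a 24 hr incubation with test chemicals at 37 C and 5% CO2, 1A2-DRE human hepatoma cells received One-Glo reagent; after 30 min at room temperature, luciferase output reflected CYP1A2 induction via AhR.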

[11] = target: Peroxisome proliferator-activated receptor alpha (Homo sapiens) (UniProt Q07869); test: qHTS assay for small molecule agonists of the peroxisome proliferator-activated receptor alpha (PPARalpha) signaling pathway (AID 651778; active = well fitted curve in the direction sought with a large enough effect; an effect the other way counts as inactive or inconclusive; note: % of control where 0% means no effect); settings: PathHunter PPARalpha complementation, chemiluminescence, 6 h; max response: stronger effect = higher value
How it was run: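 Enzyme-fragment complementation assay in which ligand-bound PPARalpha translocates and forms an active enzyme that generates chemiluminescence. Cells were plated overnight, exposed to compound for 6 hr at 37 C, and then given detection reagent for 60 min at room temperature.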

[12] = qHTS assay for small molecule agonists of the antioxidant response element (ARE) signaling pathway measured by Nrf2-dependant transcriptional activity (AID 720636; active = well fitted curve in the direction sought with a large enough effect in the repeat runs; an effect the other way counts as inactive or inconclusive;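 note: HepG2 cells with an ARE-driven luciferase reporter; % of control where 0% means no effect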)
How it was run: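 ONE-Glo luminescence, read 30 min after reagent addition at room temperature, reflected ARE reporter activity in HepG2 cells that had been incubated with compound for 16 hr at 37 C in 1% dialyzed FBS.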

[13] = qHTS assay for small molecule agonists of the antioxidant response element (ARE) signaling pathway measured by Nrf2-dependant transcriptional activity - cell viability counter screen (AID 720653; active = well fitted curve in the direction sought with a large enough effect in the repeat runs; an effect the other way counts as inactive or inconclusive; note: potency is the fitted concentration of half-maximal effect; for max response: % is set by controls: 0 for no effect and ±100 for the full control effect); settings: ARE-bla HepG2 viability, CellTiter-Glo ATP luminescence, 16 h; max response: stronger effect = lower value
How it was run: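 ARE-bla HepG2 cells treated with compounds for 16 h at 37C; this counter screen measures viability as intracellular ATP by CellTiter-Glo luminescence after 30 min at room temperature.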

[14] = qHTS assay for cell viability of HEK293 cells (AID 743288; active = well fitted curve in the direction sought with a large enough effect; an effect the other way counts as inactive or inconclusive; note: nearly all actives have a fitted effect of over 50% in size; note: potency is the fitted concentration of half-maximal effect; for max response: % is set by controls: 0 for no effect and ±100 for the full control effect); settings: ATP luminescence (CellTiter-Glo), 18 h; max response: stronger effect = lower value
How it was run: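 Luminescent ATP quantitation served as the viability read-out. Cells (parental HEK293, 2,000/well) received compounds after at least 5 h at 37 C and were exposed for 18 h before a 30 min room-temperature reagent step.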

[15] = qHTS assay for cell viability of the p53RE-bla HCT-116 cell line (AID 743292; active = well fitted curve in the direction sought with a large enough effect; an effect the other way counts as inactive or inconclusive; note: nearly all actives have a fitted effect of over 55% in size; note: potency is the fitted concentration of half-maximal effect)
How it was run: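 After plating at 4,000 cells per well and a 5 h rest at 37 C, HCT-116 cells carrying p53RE-bla received test chemicals in DMSO. Sixteen hours later at 37 C, CellTiter-Glo was added and luminescence recorded following 30 min at room temperature.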

[16] = target: Nuclear receptor subfamily 1 group I member 2 (Rattus norvegicus) (UniProt Q9R1A7); test: qHTS assay for small molecule activators of the rat pregnane X receptor (rPXR) signaling pathway (AID 651751; call rule not given here; note: 0% is about no effect); settings: rPXR reporter cells, luciferase (One-Glo), 24 h
[17] = target: Vitamin D3 receptor (Homo sapiens) (UniProt P11473); test: qHTS assay for small molecule agonists of vitamin D receptor signaling (AID 588543);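 note: 0% = DMSO basal and 100% = reference agonist control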
How it was run: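 Measured: β-lactamase reporter activity (CCF4, 405 nm excitation, 460/530 nm emission) in HEK293T VDR-UAS-bla cells after 16 h compound exposure at 37 °C. Normalization against 50 nM 1α,25-dihydroxyvitamin D3 and DMSO; Hill-fit EC50.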

[18] = target: Thyroid hormone receptor beta (Homo sapiens) (UniProt P10828); test: qHTS assay for small molecule agonists of thyroid hormone receptor beta signaling (AID 588545);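 note: 0% = DMSO only and 100% = 10 nM T3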
How it was run: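 TR-UAS-bla GripTite HEK 293 cells (2500/well, medium with 2% charcoal/dextran FBS) were treated in agonist mode for 18 h at 37 C, titrated. Beta-lactamase was read by CCF4 ratio after 2 h; normalized to 10 nM T3 (100%) and DMSO, Hill-fitted for EC50 and efficacy.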

[19] = qHTS assay for small molecule activators of the nuclear factor-kappa B (NF-kB) signaling pathway (AID 651749; active = well fitted activation curve with a large enough effect in the signal ratio; the % refers to the signal ratio; note: series mostly up to about 77 µM; % of control where 0% means no effect); settings: NF-kB-bla ME-180 cells, beta-lactamase FRET ratio, 16 h; activation: stronger effect = higher value
How it was run: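 NF-kB-bla ME-180 cells carrying a beta-lactamase reporter under an NF-kB response element, 2,000 cells/well, exposed to compound for 16 hr at 37C; FRET-based beta-lactamase fluorescence read-out of pathway activation.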

[20] = target: Peroxisome proliferator-activated receptor delta (Homo sapiens) (UniProt Q03181); test: qHTS assay for small molecule agonists of peroxisome proliferator-activated receptor delta signaling (AID 588534);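 note: 0% = DMSO basal wells and 100% = positive control agonist at 10 µM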
How it was run: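 Cells carrying a PPAR-delta beta-lactamase reporter were treated with compounds for 18 h at 37 °C in agonist mode. CCF4 fluorescence was read after 2 h; EC50 and efficacy from Hill fits.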

Peroxisome proliferator-activated receptor alpha (Homo sapiens), sequence (Q07869 whole entry, looked up, the tested form may be a part): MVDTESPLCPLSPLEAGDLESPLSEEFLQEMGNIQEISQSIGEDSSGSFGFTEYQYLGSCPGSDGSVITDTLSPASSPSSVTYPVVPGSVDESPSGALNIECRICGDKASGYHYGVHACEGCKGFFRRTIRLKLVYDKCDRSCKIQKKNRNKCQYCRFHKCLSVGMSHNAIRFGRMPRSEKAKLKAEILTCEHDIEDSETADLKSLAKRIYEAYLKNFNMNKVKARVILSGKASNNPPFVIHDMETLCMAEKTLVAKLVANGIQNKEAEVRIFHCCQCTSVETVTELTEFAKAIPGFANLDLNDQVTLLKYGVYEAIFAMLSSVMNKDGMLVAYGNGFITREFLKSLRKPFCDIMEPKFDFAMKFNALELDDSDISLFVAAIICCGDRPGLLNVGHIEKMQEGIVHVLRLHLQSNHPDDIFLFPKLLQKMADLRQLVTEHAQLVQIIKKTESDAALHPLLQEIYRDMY
Nuclear receptor subfamily 1 group I member 2 (Rattus norvegicus), sequence (Q9R1A7 whole entry, looked up): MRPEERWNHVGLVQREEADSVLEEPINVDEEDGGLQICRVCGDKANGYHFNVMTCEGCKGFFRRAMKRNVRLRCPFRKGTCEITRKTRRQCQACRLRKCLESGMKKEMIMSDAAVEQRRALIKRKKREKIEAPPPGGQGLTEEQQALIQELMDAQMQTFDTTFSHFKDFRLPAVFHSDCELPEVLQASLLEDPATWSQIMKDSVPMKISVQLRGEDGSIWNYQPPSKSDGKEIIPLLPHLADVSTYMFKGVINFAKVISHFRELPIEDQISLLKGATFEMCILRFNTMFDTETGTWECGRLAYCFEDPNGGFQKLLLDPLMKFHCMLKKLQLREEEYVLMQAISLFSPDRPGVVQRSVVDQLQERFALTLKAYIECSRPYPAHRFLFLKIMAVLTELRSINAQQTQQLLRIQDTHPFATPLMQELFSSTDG
Peroxisome proliferator-activated receptor gamma (Homo sapiens), sequence (P37231 whole entry, looked up): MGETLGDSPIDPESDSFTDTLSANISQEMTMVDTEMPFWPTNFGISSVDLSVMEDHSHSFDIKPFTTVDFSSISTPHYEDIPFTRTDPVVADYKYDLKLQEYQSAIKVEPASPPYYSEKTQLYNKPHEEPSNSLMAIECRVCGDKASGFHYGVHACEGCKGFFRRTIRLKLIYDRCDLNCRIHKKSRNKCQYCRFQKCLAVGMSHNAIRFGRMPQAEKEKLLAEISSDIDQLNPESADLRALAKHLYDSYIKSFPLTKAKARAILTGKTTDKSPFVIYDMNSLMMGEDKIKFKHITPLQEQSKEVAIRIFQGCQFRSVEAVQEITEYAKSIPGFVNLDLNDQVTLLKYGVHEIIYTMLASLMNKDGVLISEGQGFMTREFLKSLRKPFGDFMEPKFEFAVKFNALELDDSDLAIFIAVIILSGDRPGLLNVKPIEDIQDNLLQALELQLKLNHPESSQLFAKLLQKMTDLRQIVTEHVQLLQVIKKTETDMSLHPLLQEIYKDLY
Retinoic acid receptor RXR-alpha (Homo sapiens), sequence (P19793 whole entry, looked up): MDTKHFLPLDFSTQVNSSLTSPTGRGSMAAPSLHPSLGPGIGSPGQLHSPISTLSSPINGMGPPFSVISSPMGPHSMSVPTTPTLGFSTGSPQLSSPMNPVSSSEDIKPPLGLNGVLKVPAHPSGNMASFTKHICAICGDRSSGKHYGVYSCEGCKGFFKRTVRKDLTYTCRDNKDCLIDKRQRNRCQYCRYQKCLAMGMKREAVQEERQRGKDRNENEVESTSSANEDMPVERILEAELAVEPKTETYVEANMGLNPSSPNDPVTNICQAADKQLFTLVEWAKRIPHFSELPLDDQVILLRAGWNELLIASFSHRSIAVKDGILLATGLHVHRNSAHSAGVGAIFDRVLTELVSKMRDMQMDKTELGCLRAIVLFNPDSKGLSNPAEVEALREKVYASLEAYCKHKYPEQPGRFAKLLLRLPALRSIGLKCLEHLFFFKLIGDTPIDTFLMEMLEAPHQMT
Glucocorticoid receptor (Homo sapiens), sequence (P04150 whole entry, looked up): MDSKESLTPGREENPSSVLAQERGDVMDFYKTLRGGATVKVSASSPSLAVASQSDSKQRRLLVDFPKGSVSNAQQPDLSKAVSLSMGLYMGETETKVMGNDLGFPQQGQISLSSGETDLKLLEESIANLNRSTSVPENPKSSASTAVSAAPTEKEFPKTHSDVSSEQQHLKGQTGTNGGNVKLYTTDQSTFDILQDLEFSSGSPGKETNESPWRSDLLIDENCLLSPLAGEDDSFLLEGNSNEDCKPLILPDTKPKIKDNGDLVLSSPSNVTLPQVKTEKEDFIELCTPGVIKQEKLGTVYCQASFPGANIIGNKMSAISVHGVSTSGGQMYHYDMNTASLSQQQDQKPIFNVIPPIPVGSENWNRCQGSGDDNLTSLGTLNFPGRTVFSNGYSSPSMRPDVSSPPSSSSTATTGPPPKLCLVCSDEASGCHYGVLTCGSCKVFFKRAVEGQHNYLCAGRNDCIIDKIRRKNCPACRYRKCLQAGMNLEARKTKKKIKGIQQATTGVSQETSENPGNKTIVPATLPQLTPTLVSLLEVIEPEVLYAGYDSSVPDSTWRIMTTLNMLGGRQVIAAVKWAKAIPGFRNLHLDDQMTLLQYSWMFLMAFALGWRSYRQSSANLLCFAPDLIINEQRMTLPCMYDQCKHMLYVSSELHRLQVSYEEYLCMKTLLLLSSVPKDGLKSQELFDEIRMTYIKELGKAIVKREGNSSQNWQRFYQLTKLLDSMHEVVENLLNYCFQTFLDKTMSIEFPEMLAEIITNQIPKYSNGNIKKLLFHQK
Vitamin D3 receptor (Homo sapiens), sequence (P11473 whole entry, looked up): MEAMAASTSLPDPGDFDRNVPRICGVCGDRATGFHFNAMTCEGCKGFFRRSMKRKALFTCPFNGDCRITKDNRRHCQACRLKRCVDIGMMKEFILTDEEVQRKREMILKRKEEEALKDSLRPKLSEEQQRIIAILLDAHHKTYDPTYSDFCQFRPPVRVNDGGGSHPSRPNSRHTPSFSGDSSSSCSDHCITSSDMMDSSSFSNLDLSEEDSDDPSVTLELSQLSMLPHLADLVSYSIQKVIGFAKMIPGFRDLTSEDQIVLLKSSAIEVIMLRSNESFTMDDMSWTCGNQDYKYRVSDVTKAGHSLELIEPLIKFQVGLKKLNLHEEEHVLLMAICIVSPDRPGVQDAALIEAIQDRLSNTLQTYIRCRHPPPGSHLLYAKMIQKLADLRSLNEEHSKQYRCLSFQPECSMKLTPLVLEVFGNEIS
Thyroid hormone receptor beta (Homo sapiens), sequence (P10828 whole entry, looked up): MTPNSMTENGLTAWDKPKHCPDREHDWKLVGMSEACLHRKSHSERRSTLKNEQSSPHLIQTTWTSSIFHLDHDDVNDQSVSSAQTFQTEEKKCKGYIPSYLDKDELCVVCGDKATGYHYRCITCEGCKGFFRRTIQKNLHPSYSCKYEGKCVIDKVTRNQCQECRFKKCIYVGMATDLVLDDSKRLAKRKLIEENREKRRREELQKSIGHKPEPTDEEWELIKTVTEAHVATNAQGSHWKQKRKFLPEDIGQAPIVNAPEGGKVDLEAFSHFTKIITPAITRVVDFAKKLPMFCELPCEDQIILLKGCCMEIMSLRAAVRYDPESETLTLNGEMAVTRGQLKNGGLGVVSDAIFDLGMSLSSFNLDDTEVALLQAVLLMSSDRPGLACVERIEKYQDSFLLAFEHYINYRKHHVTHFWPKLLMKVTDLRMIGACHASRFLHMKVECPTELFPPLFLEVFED
Peroxisome proliferator-activated receptor delta (Homo sapiens), sequence (Q03181 whole entry, looked up): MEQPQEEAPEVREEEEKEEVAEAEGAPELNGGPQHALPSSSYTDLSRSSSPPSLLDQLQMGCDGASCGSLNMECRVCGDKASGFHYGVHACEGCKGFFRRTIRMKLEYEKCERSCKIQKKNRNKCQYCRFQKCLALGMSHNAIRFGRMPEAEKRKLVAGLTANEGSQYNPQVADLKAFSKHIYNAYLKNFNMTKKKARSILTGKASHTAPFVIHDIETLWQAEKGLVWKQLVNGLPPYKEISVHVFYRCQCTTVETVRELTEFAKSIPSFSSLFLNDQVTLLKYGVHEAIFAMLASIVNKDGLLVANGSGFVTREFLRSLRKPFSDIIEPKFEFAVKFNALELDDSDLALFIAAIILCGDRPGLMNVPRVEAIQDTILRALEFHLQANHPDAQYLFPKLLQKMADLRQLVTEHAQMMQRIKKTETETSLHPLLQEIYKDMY
Estrogen receptor (Homo sapiens), sequence (P03372 whole entry, looked up): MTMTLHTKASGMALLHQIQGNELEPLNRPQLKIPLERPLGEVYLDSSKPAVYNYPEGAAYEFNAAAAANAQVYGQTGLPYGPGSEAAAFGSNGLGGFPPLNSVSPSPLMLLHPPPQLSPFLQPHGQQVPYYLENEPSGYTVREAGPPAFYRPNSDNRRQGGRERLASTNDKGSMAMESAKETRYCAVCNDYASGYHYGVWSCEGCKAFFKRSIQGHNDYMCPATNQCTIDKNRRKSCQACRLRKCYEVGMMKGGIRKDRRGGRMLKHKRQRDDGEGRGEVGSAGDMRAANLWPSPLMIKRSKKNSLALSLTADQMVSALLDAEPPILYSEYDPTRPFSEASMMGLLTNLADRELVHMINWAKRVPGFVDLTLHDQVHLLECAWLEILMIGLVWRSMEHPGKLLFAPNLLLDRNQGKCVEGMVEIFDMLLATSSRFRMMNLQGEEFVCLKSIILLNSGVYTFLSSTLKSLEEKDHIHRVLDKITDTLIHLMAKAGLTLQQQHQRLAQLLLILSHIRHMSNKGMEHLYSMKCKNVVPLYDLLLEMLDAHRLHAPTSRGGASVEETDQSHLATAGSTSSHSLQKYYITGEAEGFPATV

COc1nc(C)nc(NC(=O)NS(=O)(=O)c2ccccc2Cl)n1
inactive: Potency [1] | Potency [2] | activation [3] -6.7% | Potency [4] | Potency [5] | Potency [6] | max response [8] -1.72% | activation [9] -1.02% | activation [10] 1.34% | max response [11] -1.56% | Potency [12] | max response [13] -0.816% | max response [14] -13% | Potency [15] | max response [16] -1.17%
-9.33%: max response [7]

O=S(=O)(O)C(F)(F)C(F)(F)C(F)(F)C(F)(F)C(F)(F)C(F)(F)F
0.0729%: max response [7]
inactive: Potency [1] | activation [3] 2.96% and -3.35% | Potency [4] | Potency [5] | outcome [17] | Potency [6] | Potency [18] | max response [8] -0.502% | activation [9] -1.95% and 1.08% | activation [19] 0.018% and -0.659% | activation [10] 2.71% and 0.937% | max response [11] 12% and 14.9% | max response [13] 4.85% and -13.8% | max response [14] -20.2% and -14.6% | Potency [15] | max response [16] -2.73% and -3.57%

CNC(=O)O/N=C(\SC)C(=O)N(C)C
-5.53%: max response [7]
inactive: Potency [1] | outcome [20] | Potency [4] | outcome [17] | Potency [6] | Potency [18] | max response [8] -20.9% | activation [9] 2.97% | activation [19] -1.34% | activation [10] -0.668% | max response [11] 0.554% | Potency [12] | max response [13] -17.7% | max response [14] -24.8% | Potency [15] | max response [16] -0.972%

C=C(C)CN(CC)c1c([N+](=O)[O-])cc(C(F)(F)F)cc1[N+](=O)[O-]
-6.07%: max response [7]
inactive: Potency [1] | Potency [2] | activation [3] 1.61% | Potency [4] | Potency [5] | Potency [6] | Potency [18] | max response [8] 1.05% | activation [9] 0.904% | activation [19] -4.66% | activation [10] 1.28% | max response [11] 0.658% | Potency [12] | max response [13] 5.45% | max response [14] -3.14% | Potency [15]

CC1(C)CN=C(NN=C(/C=C/c2ccc(C(F)(F)F)cc2)/C=C/c2ccc(C(F)(F)F)cc2)NC1
inactive: activation [10] -13.3% | max response [11] -2.05% | Potency [12]
active: Potency [1] 14.1 µM [inhibitor] | Potency [13] 25.1 µM | Potency [14] 44.7 µM | Potency [15] 50.1 µM

COc1cc(Cl)c(OC)cc1Cl
inactive: Potency [1] | Potency [2] | activation [3] -1.33% | Potency [4] | Potency [5] | outcome [17] | Potency [6] | Potency [18] | activation [9] -1% | activation [19] -1.99% | activation [10] -2.48% | max response [11] -0.244% | max response [13] -1.62% | max response [14] -14.2% | Potency [15] | max response [16] 1.36%

CC(C)(C)C(=O)[C@@H](Oc1ccc(Cl)cc1)n1cncn1
-6.66%: max response [7]
inactive: Potency [1] | Potency [2] | activation [3] 6.65% | outcome [20] | Potency [4] | outcome [17] | Potency [6] | Potency [18] | max response [8] 9.68% | activation [9] 0.216% | activation [19] -1.55% | activation [10] 5.12% | Potency [12] | max response [13] 0.855% | max response [14] -4.89% | Potency [15]

CCSC(C)CC1CC(=O)C(/C(CC)=N/OC/C=C/Cl)=C(O)C1 (stereo unspecified)
inactive: Potency [1] | activation [3] -3.59% | outcome [20] | Potency [4] | Potency [5] | outcome [17] | Potency [18] | max response [8] 0.139% | activation [9] -5.66% | activation [19] 0.614% | activation [10] -2.18% | max response [11] 0.0996% | Potency [12] | max response [13] -19.5% | max response [14] -16.3% | Potency [15]
-6.58%: max response [7]

CC(C)(C#N)N=NC(C)(C)C#N
inactive: Potency [1] | Potency [2] | activation [3] 6.88% | outcome [20] | Potency [4] | Potency [5] | outcome [17] | Potency [6] | max response [8] -0.927% | activation [9] -7.6% | activation [10] 3.1% | max response [11] -0.208% | max response [13] -0.383% | max response [14] -5.77% | Potency [15] | max response [16] 0.774%
-2.24%: max response [7]

OC(Cn1cncn1)(c1ccc(F)cc1)c1ccccc1F (stereo unspecified)
-19.4%: max response [7]
inactive: Potency [1] | Potency [2] | outcome [20] | Potency [4] | Potency [5] | outcome [17] | Potency [6] | Potency [18] | max response [8] -2.11% | activation [9] 0.874% | activation [19] 0.295% | activation [10] -1.4% | max response [11] -2.15% | Potency [12] | max response [14] -3.84% | Potency [15]

CC(C)(C)C(=O)[C@H](Oc1ccc(Cl)cc1)n1cncn1
20.1%: max response [7]
inactive: Potency [1] | Potency [2] | activation [3] -0.211% | outcome [20] | Potency [4] | Potency [5] | outcome [17] | Potency [6] | Potency [18] | max response [8] -22% | activation [9] -5.19% | activation [19] -5.68% | activation [10] 3.75% | max response [11] -2.36% | Potency [12] | max response [14] -16.1% | Potency [15]
